Experimental findings from PubChem BioAssay (NCI) are described below.

About 83,000 compounds went through this panel and 20% of them were active in at least one assay; those are over-represented in the sample as a whole.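 For each line, cells grew in 96-well plates with the test compound present at a single concentration for 48 hours.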 Values without a mark were called inactive. The source made the active and inactive calls. How the source made its calls: active means growth percent below 10; inactive means the rest.

Some test systems named below: SR leukemia; RPMI-8226 leukemia; OVCAR-8 ovarian; OVCAR-5 ovarian; OVCAR-4 ovarian; SK-OV-3 ovarian; IGROV1 ovarian; HS 578T breast; NCI/ADR-RES ovarian; T-47D breast; BT-549 breast; MDA-MB-435 melanoma; SW-620 colon; MCF7 breast; HCT-116 colon; HCC-2998 colon; KM12 colon.
Experiment in all cases: NCI-60 one-dose screen, 48 h (100 = growth as untreated, 0 = no growth, -100 = all killed)
What all share (details): 10 µM unless noted

As for `CC(=O)Nc1ccc(C)c(Nc2cc(-c3ccc(-n4cccn4)cc3)[nH]n2)c1`, the growth was 19.2% in the assay on SR leukemia; 50.3% in the assay with RPMI-8226 leukemia; 80% in the assay on OVCAR-8 ovarian; 93.3% with OVCAR-5 ovarian; 82.1% in the assay with OVCAR-4 ovarian; 59.3% with SK-OV-3 ovarian. Moreover, the growth in the assay with IGROV1 ovarian is 47.6%; with HS 578T breast, 42.3%; with NCI/ADR-RES ovarian it was 87.7%; in the assay with T-47D breast, 53%; in the assay on BT-549 breast it was 30.4%; in the assay with MDA-MB-435 melanoma, -26.4% (active). The growth with SW-620 colon was 31.5%; in the assay on MCF7 breast, 23.4%; with HCT-116 colon it was 19.3%; in the assay on HCC-2998 colon, 83.2%; in the assay on KM12 colon, 30.8%.

Consider `C(=C(\C1=NCCN1)n1cnc2ccccc21)/c1cccc2ccccc12`, for which the growth in the assay on SR leukemia is 84.7%; in the assay on RPMI-8226 leukemia it was 87.2%; with OVCAR-8 ovarian it was 95.8%; in the assay on OVCAR-5 ovarian, 81.4%; in the assay with OVCAR-4 ovarian, 93.3%; in the assay with SK-OV-3 ovarian, 89%. Besides, the growth with IGROV1 ovarian was 89.7%; in the assay with HS 578T breast it was 92.9%; in the assay on NCI/ADR-RES ovarian it was 96.8%; with T-47D breast, 82.4%; in the assay with BT-549 breast, 107%; in the assay with MDA-MB-435 melanoma it was 74%. The growth is 102% with SW-620 colon; 57.3% with MCF7 breast; 88% with HCT-116 colon; 92.9% in the assay on HCC-2998 colon; 42.5% with KM12 colon.

Take `Cc1cn(-c2cc(NC(=O)c3cncc(C#Cc4cnc5ccc(O[C@@H]6CCOC6)nn45)c3)cc(C(F)(F)F)c2)cn1`: the growth with SR leukemia is -35.6% (active); in the assay on RPMI-8226 leukemia, -29.8% (active); in the assay with OVCAR-8 ovarian it was -49.7% (active); in the assay with OVCAR-5 ovarian it was 0.672% (active); in the assay on OVCAR-4 ovarian, -33.1% (active); in the assay with SK-OV-3 ovarian it was -22.3% (active). The growth was -9.41% (active) with IGROV1 ovarian; -25.1% (active) with HS 578T breast; 40.4% with NCI/ADR-RES ovarian; -28.6% (active) in the assay on T-47D breast; -96% (active) in the assay with BT-549 breast; -83.1% (active) with MDA-MB-435 melanoma. For the same molecule, the growth in the assay on SW-620 colon was 6.01% (active); in the assay with MCF7 breast, -52% (active); in the assay on HCT-116 colon it was -95.7% (active); in the assay with HCC-2998 colon it was -13.7% (active); in the assay with KM12 colon, -21.5% (active).

With `N#C/C(=C\c1ccc(N2CCCCC2)cc1)C(=O)Nc1sc2c(c1C#N)CCC2`, the growth in the assay with SR leukemia was 97.6%; with RPMI-8226 leukemia it was 69.3%; in the assay on OVCAR-8 ovarian, 99.8%; in the assay with OVCAR-5 ovarian it was 93.7%; with OVCAR-4 ovarian it was 84.5%; in the assay with SK-OV-3 ovarian, 96.6%. Moreover, the growth in the assay on IGROV1 ovarian is 102%; with HS 578T breast, 99.3%; in the assay with NCI/ADR-RES ovarian it was 95.7%; in the assay on T-47D breast, 97.7%; with BT-549 breast, 108%; in the assay on MDA-MB-435 melanoma, 90%. Besides, the growth was 100% in the assay with SW-620 colon; 87.3% in the assay with MCF7 breast; 89.8% with HCT-116 colon; 105% with HCC-2998 colon; 96.5% in the assay with KM12 colon.

For `Nc1n[nH]c2cccc(C#Cc3cccc(NC(=O)c4cccc(OC(F)(F)F)c4)c3)c12`, the growth with SR leukemia is 47%; with RPMI-8226 leukemia, 57.2%; in the assay on OVCAR-8 ovarian, 60.3%; in the assay on OVCAR-5 ovarian, 50.7%; with OVCAR-4 ovarian, 66.7%; with SK-OV-3 ovarian, 105%. The growth was 19.9% with IGROV1 ovarian; 1.43% (active) with HS 578T breast; 57.1% in the assay with NCI/ADR-RES ovarian; 33.6% with T-47D breast; 85% with BT-549 breast; 41% in the assay with MDA-MB-435 melanoma. Further, the growth with SW-620 colon was 57.1%; with MCF7 breast, 58.8%; in the assay with HCT-116 colon, 21.7%; with HCC-2998 colon, 38%; in the assay on KM12 colon, 58%.

For `CCn1c2ccc(/C=N/OCCCN(C)C)cc2c2cc(/C=N/OCCCN(C)C)ccc21`, the growth in the assay on SR leukemia was -40.8% (active); with RPMI-8226 leukemia, -15.9% (active); with OVCAR-8 ovarian, -5.7% (active); in the assay with OVCAR-5 ovarian, 31.1%; in the assay on OVCAR-4 ovarian it was 52.7%; with SK-OV-3 ovarian, 109%. The growth with IGROV1 ovarian is -52.8% (active); in the assay with HS 578T breast it was 73.8%; in the assay on NCI/ADR-RES ovarian it was 9.38% (active); with T-47D breast, 105%; with BT-549 breast, 60.9%; in the assay with MDA-MB-435 melanoma, -48.9% (active). In addition, the growth in the assay with SW-620 colon was -47.3% (active); in the assay with MCF7 breast, -92% (active); with HCT-116 colon it was -72.2% (active); in the assay on HCC-2998 colon it was -49.4% (active); with KM12 colon, 17.1%.

`CCOC(=O)/C(F)=C/C1CC1CCc1cccc(C(F)(F)F)c1` (stereo not drawn): the growth in the assay on SR leukemia was 106%; in the assay with RPMI-8226 leukemia it was 102%; with OVCAR-8 ovarian, 104%; in the assay with OVCAR-5 ovarian, 100%; with OVCAR-4 ovarian, 107%; in the assay on SK-OV-3 ovarian, 99.8%. For the same molecule, the growth in the assay on IGROV1 ovarian was 113%; in the assay on HS 578T breast, 103%; in the assay on NCI/ADR-RES ovarian it was 106%; in the assay on T-47D breast, 108%; with BT-549 breast, 113%; with MDA-MB-435 melanoma, 103%. In addition, the growth in the assay with SW-620 colon was 102%; with MCF7 breast, 95%; in the assay on HCT-116 colon it was 110%; in the assay on HCC-2998 colon, 109%; in the assay on KM12 colon it was 99.1%.

With `CC1(COc2ccc3ncc(C#Cc4cncc(C(=O)Nc5cc(C(C)(C)C)on5)c4)n3n2)COC1`, the growth in the assay with SR leukemia is 34%; with RPMI-8226 leukemia, 47.3%; in the assay with OVCAR-8 ovarian, 35.5%; with OVCAR-5 ovarian, 55.9%; with OVCAR-4 ovarian it was 55.6%; with SK-OV-3 ovarian it was 61.2%. In addition, the growth was 25% with IGROV1 ovarian; 15.1% in the assay with HS 578T breast; 22.2% with NCI/ADR-RES ovarian; 32.5% with T-47D breast; 81.3% in the assay with BT-549 breast; 50% in the assay with MDA-MB-435 melanoma. Besides, the growth with SW-620 colon is 38.2%; in the assay on MCF7 breast, 40.5%; in the assay on HCT-116 colon it was 17.9%; in the assay with HCC-2998 colon it was 49.7%; in the assay with KM12 colon it was 15%.

With `CS(=O)(=O)c1nccc(-c2c(-c3ccc(F)c(OCc4ccccc4)c3)nc3sccn23)n1`, the growth in the assay on SR leukemia was 16.6%; in the assay on RPMI-8226 leukemia it was 43.3%; in the assay on OVCAR-8 ovarian it was 99.6%; in the assay on OVCAR-5 ovarian, 100%; with OVCAR-4 ovarian, 104%; in the assay on SK-OV-3 ovarian, 117%. The growth was 101% with IGROV1 ovarian; 91.3% with HS 578T breast; 99.9% in the assay on NCI/ADR-RES ovarian; 18.5% with T-47D breast; -0.34% (active) with BT-549 breast; 101% in the assay with MDA-MB-435 melanoma. The growth was 100% in the assay with SW-620 colon; 16.5% in the assay with MCF7 breast; 38% in the assay with HCT-116 colon; 32.2% in the assay with HCC-2998 colon; 96.5% with KM12 colon.
